Screening results deposited in PubChem by Buhrlage Lab, Dana-Farber Cancer Institute and Novartis Institutes for BioMedical Research (Cambridge, Mass).
Hits are enriched below; roughly 11% of the tested compounds scored in any of these assays.
USP28 block – inhibitors of human USP28 deubiquitinase; Ubiquitin carboxyl-terminal hydrolase 28 (Homo sapiens), Q96RU2; 47,000 tested, 3% active; purified USP28, Ub-rhodamine cleavage fluorescence, 30 min; inhibition, % at 25 µM
USP17 block – inhibitors of human USP17 deubiquitinase. 47,000 tested, 6.5% active. AID 1645855, 2021. inhibition, % at 50 µM. Ubiquitin carboxyl-terminal hydrolase 17-like protein 5 (Homo sapiens), A8MUK1. purified USP17, Ub-rhodamine cleavage fluorescence, 3 h
USP30 inh – inhibitors of human USP30 deubiquitinase. Ubiquitin carboxyl-terminal hydrolase 30 (Homo sapiens), Q70CQ3. purified USP30, Ub-rhodamine cleavage fluorescence. inhibition, % at 25 µM. 47,000 tested, 5.3% active
Target sequence (Q70CQ3 whole entry, looked up): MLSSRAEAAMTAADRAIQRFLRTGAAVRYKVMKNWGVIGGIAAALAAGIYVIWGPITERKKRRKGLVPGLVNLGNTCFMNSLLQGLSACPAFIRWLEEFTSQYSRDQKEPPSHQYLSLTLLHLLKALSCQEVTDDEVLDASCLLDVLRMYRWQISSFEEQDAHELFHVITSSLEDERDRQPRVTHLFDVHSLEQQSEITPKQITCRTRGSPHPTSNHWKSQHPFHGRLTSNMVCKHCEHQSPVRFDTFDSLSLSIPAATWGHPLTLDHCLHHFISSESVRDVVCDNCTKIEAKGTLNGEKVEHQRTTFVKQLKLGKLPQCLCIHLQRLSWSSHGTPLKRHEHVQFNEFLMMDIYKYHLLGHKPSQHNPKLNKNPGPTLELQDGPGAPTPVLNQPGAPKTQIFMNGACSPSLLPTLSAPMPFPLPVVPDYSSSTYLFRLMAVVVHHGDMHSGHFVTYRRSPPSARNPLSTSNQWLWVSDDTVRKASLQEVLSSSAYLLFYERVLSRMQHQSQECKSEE
Large screens that a line does not name were inactive. Rule as the data show it: active = inhibition above about 30%; inactive = the rest.

Cc1ccc(NC(=O)c2cn(-c3ccc(S(=O)(=O)N4CCCC4)cn3)cn2)cc1	none
O=C(Nc1ccc(F)cc1F)Nc1nccn(-c2cccc(F)c2)c1=O	none
COc1cc(-c2nnc(C3(C)CCOCC3)o2)ccc1OC(C)C	none
CCC(C)CCCCCCCCCCC(=O)OCC(O)CO (stereo not drawn)	none
COc1cc2c(cc1CN1CC[C@@H]3CN(C(C)=O)C[C@]3(NC(C)=O)C1)CCCC2	none
Cc1cccc(N(C(=O)Cn2nnc(-c3ccccc3F)n2)C(C(=O)NC2CCCC2)c2ccncc2)c1 (stereo not drawn)	none
O=C(CNS(=O)(=O)c1ccc(F)cc1)N1CCCC(c2nnc3ccccn23)C1 (stereo not drawn)	USP28 block 51
Cc1cc(=O)[nH]c(C2CN(C(=O)c3ccc4c(c3)OCO4)CCO2)n1 (stereo not drawn)	none
O=C1CCCc2cc(S(=O)(=O)N3CCC(c4ccccc4)C3)ccc2N1 (stereo not drawn)	none
O=C(CNc1nc(CN2CCOCC2)nc2sc3c(c12)CCCC3)Nc1cc(Cl)ccc1Cl	none (no result: USP17 block)
O=S(=O)(c1ccc(F)cc1)N1CCC2(CC1)NCCN=C2NC1CCCC1	none
NC(=O)C1CCN(C(=O)CCc2csc(NC(=O)Nc3ccccc3)n2)CC1	none
CC(C)(C)C(=O)N1CCC(c2cncc(-c3cccc(C(=O)O)c3)n2)CC1	none
COCCn1c(C(=O)Nc2ccc(C(C)=O)cc2)cc2c(=O)n(C)c(=O)n(C)c21	none
Cc1ccc(NC(=O)c2ccc3nn(CC(=O)Nc4ccc(F)cc4F)c(=O)n3c2)cc1	USP17 block 68.2
COc1cccc(CC(=O)NC(CCSC)c2nc3ccccc3[nH]2)c1 (stereo not drawn)	none
Cc1nc2c(c(SCC(=O)NC3CCCCC3)n1)CCC2	none
NC(=O)c1ccccc1NCc1cc(=O)n2cc(Cl)ccc2n1	none
Cc1cccc(C(=O)Nc2c(C(=O)NCc3ccccn3)[nH]c3ccccc23)c1	none
CC(OC(=O)c1c2c(nc3ccccc13)CCCC2)C(=O)Nc1ccc(N(C)C)cc1 (stereo not drawn)	USP17 block 40.5
CSc1nnc(-c2ccc(C(C)(C)C)cc2)n1Cc1ccccc1	USP30 inh 33.1
Cc1nn(-c2nc3ccccc3o2)c2c1C(c1ccc(F)c(F)c1)CC(=O)N2 (stereo not drawn)	none
COc1ccc(NC(=O)c2cc(S(=O)(=O)N(C)C)ccc2N2CCCC2)cc1Cl	none
COc1ccc(C(=O)O)cc1S(=O)(=O)N1CCCc2ccccc21	USP17 block 42
N#Cc1cc([N+](=O)[O-])ccc1NCC1COc2ccccc2O1 (stereo not drawn)	USP28 block 47.0
O=C(O)C1C(C(=O)Nc2ccccc2)C2(c3ccccc3)C(=O)C1(c1ccccc1)C(c1ccccc1)=C2c1ccccc1 (stereo not drawn)	USP28 block 85.9, USP17 block 93.6, USP30 inh 82.1
Cn1c(CNc2ccc(F)cc2)nnc1SCC(=O)Nc1cccc2ccccc12	none
Cc1ccnc2nc(C(=O)Nc3cc(S(=O)(=O)N4CCCC4)ccc3Cl)nn12	none
Cn1nccc1C(=O)N1CCN(c2ncnc3c2CCC3)CC1	none
COc1cc(/C=C/C(=O)O)ccc1O	none
CCn1ccc(C(=O)N2CCCC2c2nc(-c3ccccc3)n[nH]2)n1 (stereo not drawn)	none
O=C1CCSc2ccc(S(=O)(=O)Nc3ccccc3)cc2N1	none
Cc1nn(C)c(C(=O)NC(=O)Nc2ccccc2Cl)c1[N+](=O)[O-]	none
O=C(C1CC(=O)N(C2CCCC2)C1)N1CCSCC1 (stereo not drawn)	none
Cc1nc(-c2cccc(S(=O)(=O)N3CCN(c4ccccc4F)CC3)c2)no1	none
CCN(CC)c1ccc2ccc(C(=O)NC3CC3)cn12	none
CCc1cccc(NC(=O)Cn2c(=O)nc(N3CCCCC3)c3ccccc32)c1	USP17 block 42.9
CC(C)CC(O)(c1ccc(O)cc1)C(CN1CCOCC1)c1ccccc1 (stereo not drawn)	none
CSCC[C@H](NC(=O)/C=C/c1ccc(Cl)cc1)c1nnc2ccccn12	none
Cn1c(C(=O)NCc2ccccn2)cc2c(=O)[nH]c3ccccc3c21	USP28 block 37.9, USP17 block 80.2
O=c1c2ccsc2ncn1Cc1ccccc1F	USP28 block 32
COc1cc(-c2cc(C(=O)NCCN3CCOCC3)c3ccccc3n2)cc(OC)c1OC	none
Cc1ccc(NC(=O)Cn2c(=O)n(CCC(=O)NCCc3ccccc3)c(=O)c3ccccc32)cc1C	none
O=c1c(SCc2cccc(F)c2)nccn1-c1ccc2c(c1)OCCO2	none
O=C(Nc1ccccc1)c1csc(-c2ccc3c(c2)CCO3)n1	none
Cc1sc(-c2ccc(Cl)nc2)nc1OC(=O)c1ccc(F)cc1F	USP17 block 53.3, USP30 inh 44.5
Cc1ccccc1OCC(=O)Nc1ccc2c(c1)CN(C(=O)c1ccco1)CC2	USP28 block 37
COc1ccc(S(=O)(=O)N2CCC(c3[nH]nc4nccnc34)CC2)cc1	none
C[C@]12C(=O)N(Cc3ccco3)CC(=O)N1CC(c1ccc(Br)cc1)c1c2[nH]c2ccccc12 (stereo partly drawn)	USP17 block 34.0
CCc1ccccc1NC(=O)Cn1c(=O)n(CCC(=O)NCC2CCCO2)c(=O)c2cc(OC)c(OC)cc21 (stereo not drawn)	USP17 block 30.3
Cc1n[nH]c(C)c1S(=O)(=O)N1CCOC(c2c(C(=O)N(C)C)sc3ccccc23)C1 (stereo not drawn)	none
O=C(c1ccccc1)N(Cc1ccncc1)c1nc2ccc(Cl)cc2s1	none
O=C(NCCc1ccccc1F)c1cn2cc(Cl)ccc2n1	USP30 inh 61
COc1ccc(CN2CCC(c3cc(=O)[nH]c(-c4cccnc4)n3)CC2)cc1OC	none
CC(=O)Nc1ccc(C(=O)OCc2cc(=O)n3c4c(sc3n2)CCCC4)cc1	USP17 block 37.1
COc1cc(C2=NO[C@]3(C(=O)Nc4ccccc43)[C@H]2C(=O)c2ccccc2)ccc1OCC#N	none
CC(OC(=O)c1c2c(nc3ccccc13)CCCCC2)C(=O)Nc1ccc2ccccc2c1 (stereo not drawn)	USP28 block 44.3, USP17 block 63.3
Cc1ccccc1C(=O)N1CCc2cc(-c3nc(NC(=O)C4(c5ccc(Cl)cc5)CCC4)sc3C)ccc21	none (no result: USP28 block, USP30 inh)
COc1cccc(NC(=O)Nc2nccn(-c3ccc(F)cc3)c2=O)c1	USP17 block 54
c1cc2c(cc1-c1nnc(C3(c4ccc5c(c4)OCO5)CCOCC3)o1)OCCO2	USP30 inh 33
C=C(CCC=C(C)C)[C@H]1CC[C@]2(C)[C@@H]1CC[C@@H]1[C@@]3(C)CC[C@H](O)C(C)(C)[C@@H]3CC[C@]12C	none
COCCN1C(=O)c2ccccc2C(C(=O)NCCc2ccc(OC)c(OC)c2)C1c1cccs1 (stereo not drawn)	none
Cc1ccc(S(=O)(=O)N2CCCCC2)cc1C(=O)Oc1ccc(OCc2ccccc2)cc1	none
O=C(Nc1ccc(Cl)cc1)N1C[C@H]2C[C@H]3[C@](C1)(CN(Cc1cccnc1)S3(=O)=O)O2	none
Cc1ccccc1NC(=O)Nc1ccccc1OCc1cc(=O)n2ccccc2n1	USP17 block 49.6, USP30 inh 42.5
COC(=O)c1ccccc1NC(=O)CSc1nnc(CNc2ccc(F)cc2)n1CC1CCCO1 (stereo not drawn)	USP17 block 90
O=S(=O)(c1ccccc1)n1nc(-c2cccnc2)nc1NCc1cccc(Cl)c1	none
Cc1ccc(-n2nnnc2CNS(=O)(=O)c2ccc(Cl)cc2)cc1	none
Cc1nc2cc3c(cc2n1CC(=O)N1CCCC1)OCCO3	none (no result: USP17 block)
COc1ccccc1CNC(=O)C1CCCN(S(=O)(=O)Cc2ccc(Cl)cc2)C1 (stereo not drawn)	USP30 inh 30.1
Cc1noc(C)c1C1CCCN1S(=O)(=O)c1ccccc1 (stereo not drawn)	none
Cc1ccccc1NC(=O)C1CCCN(S(=O)(=O)Cc2ccc(F)cc2)C1 (stereo not drawn)	none
O=C(c1ccc2c(c1)nc1n2CCOC1)N1CCN(c2ccccc2)CC1	none
